PubChem BioAssay (NCI)
This is part of a sample that, as a whole, favours compounds with a hit. Of some 79,000 tested, about 15% had one in any assay. Unmarked numbers belong to inactive results. Cut-off read from the data, not from the text of the source: active = growth inhibition above about 70%; inactive = the rest.

experiment: NCI Yeast Anticancer Drug Screen. Data for the rad50 strain (AID 155);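 note: 0% = growth of vehicle-only cultures of the same strain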; conditions: S. cerevisiae rad50 strain growth inhibition; at 50.0 µM; active compounds read high
Outline: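 Readout: growth inhibition relative to vehicle-treated cultures. Compound exposure was carried out in a genetically defined yeast strain deficient in DNA damage repair.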

Row | SMILES | growth inhibition [%]
1 | Oc1ccc(-c2nc(-c3ccccc3)c(-c3ccccc3)[nH]2)cc1 | -23.1
2 | O=C1c2ccccc2C(=O)N1CC1CO1 (stereo not given) | 2.85
3 | C[N+]1(C)C/C(=C\c2ccc(O)cc2)C(=O)/C(=C/c2ccc(O)cc2)C1 | -0.75
4 | O=C(O)C(CCl)c1ccccc1 (stereo not given) | 7.05
5 | O=C(c1ccccc1)c1c(-c2ccccc2)sc2nc3ccccc3nc12 | 3
6 | CC(C(=O)c1ccccc1)N(C)c1ccccc1 (stereo not given) | 12.7
7 | COc1cc(NCCNCC(C)(C)C)c2ncccc2c1 | 11.7
8 | NC(Cc1ccc(S(=O)(=O)O)cc1)C(=O)NC(CCCCNC(=O)NCCCCC(NC(=O)C(N)Cc1ccc(S(=O)(=O)O)cc1)C(=O)NC(Cc1ccc(S(=O)(=O)O)cc1)C(=O)O)C(=O)NC(Cc1ccc(S(=O)(=O)O)cc1)C(=O)O (stereo not given) | -11.7
9 | O=C1C=C(c2ccccc2)C(O)(c2ccccc2)/C1=C/C=C/c1ccccc1 (stereo not given) | -3.55
10 | COc1ccc2[nH]c3c4c(c(C)cc3c2c1)OC(C)(C)C=C4 | 16.2
11 | CN1c2cccc3cccc(c23)NC12CCCCC2 | 0.6
12 | CSC1=Nc2cc3c(cc2C(=O)N2C[C@H](O)CC12)OCO3 (stereo not given in full) | -20.9
13 | CC(C)(CCN(CC(=O)O)CC(=O)O)[N+](=O)[O-] | -16.1
14 | NC(CC(=O)Nc1ccc(Cl)cc1)=Nc1ccccc1 | -28.6
15 | COc1ccc2c(c1)C(O)C(NCc1ccccc1)C2 (stereo not given) | -13.6
16 | O=[N+]([O-])CC1=CCCCC1 | 30.6
17 | COC(=O)C(CC12CC3CC(CC(C3)C1)C2)NC(=O)C(N)CC(=O)O (stereo not given) | -42.9
18 | O=C1C(n2ccc(=O)[nH]c2=O)CCN1CCCl (stereo not given) | 0.2
19 | CC(=O)Nc1ccc(S(=O)(=O)Oc2noc3ccc(Br)cc23)cc1 | -8.35
20 | Cc1ccc(CCS(=O)(=O)N=[N+]=[N-])cc1 | 1.45

Row | SMILES | growth inhibition [%]
21 | Cc1ccccc1S(=O)(=O)Nn1cnc2ccc(S(=O)(=O)Nc3ccc(Cl)cc3)cc2c1=O | 40.1
22 | COc1cc(C2c3cc4c(cc3OC3(OC)COC(=O)C23)OCO4)cc(OC)c1OC (stereo not given) | 0.4
23 | CC1CN=C(N(C(=O)Nc2ccc(Cl)c(Cl)c2)c2ccccc2)S1 (stereo not given) | -47.3
24 | CC(=O)c1ccco1 | 17.8
25 | C/C(CC1CCCCC1)=N\NC(N)=O | 0.25
26 | O=C(N/N=C\c1cccc2c([N+](=O)[O-])cccc12)Nc1ccccc1 | -30.6
27 | COc1cc(OC)c(NC(N)=O)cc1Cl | 2.3
28 | NC(=O)CCCC(C(N)=O)(c1ccccc1)c1ccccc1 | 9.2
29 | Cn1cnc([N+](=O)[O-])c1Sc1nccn1-c1ccccc1 | -10.8
30 | O=[N+]([O-])c1cnc(/C=[N+](\[O-])C2CCCCC2)n1CCO | 3.7
31 | O=C(O)CCCCCC1=CCCCC1 | 11.9
32 | CC(C)(C)c1cc(C2OC(N)=C(O)C2=O)cc(C(C)(C)C)c1O (stereo not given) | 13.4
33 | CCN(CC)Cc1cc(N)cc(N=Nc2ccc3c(c2)c2ccccc2n3CC)c1O | 29.2
34 | O=C(CCCC(=O)Nc1cccc([N+](=O)[O-])c1)CC(=O)c1ccc([N+](=O)[O-])cc1 | -2.7
35 | Cc1ccc(S(=O)(=O)CCC(=O)c2ccccc2)cc1 | 9.3
36 | CC(C)(O)C(Cc1ccccc1)c1ccccc1 (stereo not given) | 0.55
37 | CC(=O)OC(C)CCl (stereo not given) | -27.6
38 | NCCCCCS(=O)(=O)O | 17.4
39 | CC1=NNC(=O)CC1C(O)c1ccccc1 (stereo not given) | -31.1
40 | Cc1ccc(S(=O)(=O)Nc2ccc(S(C)(=O)=O)cc2)cc1 | 2.4

experiment: NCI Yeast Anticancer Drug Screen. Data for the mec2-1 strain (AID 157); conditions: S. cerevisiae mec2-1 strain, at 50.0 µM, active compounds read high
Outline: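 Readout is yeast growth inhibition, normalised to vehicle-treated controls, in the mec2-1 strain exposed to compound.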

Row | SMILES | growth inhibition [%]
41 | Oc1ccc(-c2nc(-c3ccccc3)c(-c3ccccc3)[nH]2)cc1 | -14.9
42 | O=C1c2ccccc2C(=O)N1CC1CO1 (stereo not given) | 10.3
43 | C[N+]1(C)C/C(=C\c2ccc(O)cc2)C(=O)/C(=C/c2ccc(O)cc2)C1 | -16.3
44 | O=C(O)C(CCl)c1ccccc1 (stereo not given) | -3.1
45 | O=C(c1ccccc1)c1c(-c2ccccc2)sc2nc3ccccc3nc12 | 18.3
46 | CC(C(=O)c1ccccc1)N(C)c1ccccc1 (stereo not given) | -5.35
47 | COc1cc(NCCNCC(C)(C)C)c2ncccc2c1 | 18.7
48 | NC(Cc1ccc(S(=O)(=O)O)cc1)C(=O)NC(CCCCNC(=O)NCCCCC(NC(=O)C(N)Cc1ccc(S(=O)(=O)O)cc1)C(=O)NC(Cc1ccc(S(=O)(=O)O)cc1)C(=O)O)C(=O)NC(Cc1ccc(S(=O)(=O)O)cc1)C(=O)O (stereo not given) | -3.8
49 | O=C1C=C(c2ccccc2)C(O)(c2ccccc2)/C1=C/C=C/c1ccccc1 (stereo not given) | -14.1
50 | COc1ccc2[nH]c3c4c(c(C)cc3c2c1)OC(C)(C)C=C4 | -5.75
51 | CN1c2cccc3cccc(c23)NC12CCCCC2 | -20.5
52 | CSC1=Nc2cc3c(cc2C(=O)N2C[C@H](O)CC12)OCO3 (stereo not given in full) | -25.5
53 | CC(C)(CCN(CC(=O)O)CC(=O)O)[N+](=O)[O-] | -3.1
54 | NC(CC(=O)Nc1ccc(Cl)cc1)=Nc1ccccc1 | -12.9
55 | COc1ccc2c(c1)C(O)C(NCc1ccccc1)C2 (stereo not given) | -7.75
56 | O=[N+]([O-])CC1=CCCCC1 | 12.2
57 | COC(=O)C(CC12CC3CC(CC(C3)C1)C2)NC(=O)C(N)CC(=O)O (stereo not given) | -30.4
58 | O=C1C(n2ccc(=O)[nH]c2=O)CCN1CCCl (stereo not given) | 1.35
59 | CC(=O)Nc1ccc(S(=O)(=O)Oc2noc3ccc(Br)cc23)cc1 | -8.05
60 | Cc1ccc(CCS(=O)(=O)N=[N+]=[N-])cc1 | -11.8

Row | SMILES | growth inhibition [%]
61 | Cc1ccccc1S(=O)(=O)Nn1cnc2ccc(S(=O)(=O)Nc3ccc(Cl)cc3)cc2c1=O | 0.25
62 | COc1cc(C2c3cc4c(cc3OC3(OC)COC(=O)C23)OCO4)cc(OC)c1OC (stereo not given) | 13.4
63 | CC1CN=C(N(C(=O)Nc2ccc(Cl)c(Cl)c2)c2ccccc2)S1 (stereo not given) | 3.6
64 | CC(=O)c1ccco1 | 16.4
65 | C/C(CC1CCCCC1)=N\NC(N)=O | 1.35
66 | O=C(N/N=C\c1cccc2c([N+](=O)[O-])cccc12)Nc1ccccc1 | -0.45
67 | COc1cc(OC)c(NC(N)=O)cc1Cl | -35
68 | NC(=O)CCCC(C(N)=O)(c1ccccc1)c1ccccc1 | 13.3
69 | Cn1cnc([N+](=O)[O-])c1Sc1nccn1-c1ccccc1 | -7.1
70 | O=[N+]([O-])c1cnc(/C=[N+](\[O-])C2CCCCC2)n1CCO | 17.6
71 | O=C(O)CCCCCC1=CCCCC1 | 33.2
72 | CC(C)(C)c1cc(C2OC(N)=C(O)C2=O)cc(C(C)(C)C)c1O (stereo not given) | 11.1
73 | CCN(CC)Cc1cc(N)cc(N=Nc2ccc3c(c2)c2ccccc2n3CC)c1O | 0
74 | O=C(CCCC(=O)Nc1cccc([N+](=O)[O-])c1)CC(=O)c1ccc([N+](=O)[O-])cc1 | -1.25
75 | Cc1ccc(S(=O)(=O)CCC(=O)c2ccccc2)cc1 | 16
76 | CC(C)(O)C(Cc1ccccc1)c1ccccc1 (stereo not given) | 7.9
77 | CC(=O)OC(C)CCl (stereo not given) | -48.1
78 | NCCCCCS(=O)(=O)O | -1.15
79 | CC1=NNC(=O)CC1C(O)c1ccccc1 (stereo not given) | 3.65
80 | Cc1ccc(S(=O)(=O)Nc2ccc(S(C)(=O)=O)cc2)cc1 | -4.2
